Assay results published in PubChem BioAssay AID463173 (ICCB-Longwood Screening Facility, Harvard Medical School, 2010).
The campaign covered roughly 52,000 compounds. About 1,700 (3.3%) were called active. Cut-off read from the data, not from the text of the source: active = survival mostly below about 52% (no sharp cut-off); inactive = mostly above about 56%. The entries come from a sample that favours actives as a whole.

What follows are compounds tested on Wild type (assay: S. aureus survival, RN4220 and DeltatarO strains – OD600, teichoic acid synthesis inhibitors, primary screen (AID 463173)). Conditions: S. aureus RN4220 wild type/DeltatarO growth, OD600, 18 h, stronger effect = lower value, screened at 18.75 µg/mL (by protocol).
With Cc1ccnc(N2CCC(C(=O)NCc3ccc(F)cc3)CC2)n1 the survival was 105% (inactive).
With COc1ccc(CNC(=O)c2cc(Nc3ccc(C)cc3C)nc3ccccc23)cc1 the survival was 91% (inactive).
In the case of CCSc1oc(-c2ccco2)nc1S(=O)(=O)c1ccc(Br)cc1, the survival is reported as 65% (inactive).
With CCCN(CCC)CCCNC(=O)C1CCC(CNS(=O)(=O)c2ccc(NC(C)=O)cc2)CC1 (centres undefined) the survival was 66% (inactive).
COc1ccc(Br)cc1S(=O)(=O)Nc1cc(-c2cn3ccccc3n2)ccc1C was tested, and the survival was 63% (inactive).
With COc1ccc(CC(=O)NCC(c2ccc(N(C)C)cc2)N2CCOCC2)cc1 (centres undefined) the survival was 81% (inactive).
COc1ccccc1C(=O)NCCn1cc(SCc2ccc(C)cc2)c2ccccc21 was tested, and the survival was 3% (active).
In the case of Cc1ccc(S(=O)(=O)N2CCN(C(=O)CN3CCOCC3)C2C(C)C)cc1 (centres undefined), the survival is reported as 105% (inactive).
For COc1ccccc1Cn1cc(C(=O)c2ccc(C)cc2)c(=O)c2cc(C)ccc21, the survival was 121% (inactive).
CCC(=O)N1c2ccccc2CC1C(=O)NCCCN1CCN(c2ccc(OC)cc2)CC1 (centres undefined) was tested, and the survival was 88% (inactive).
In the case of CCCN(CCC)CC(O)Cn1cc(/C=C/C(=O)c2ccc(OC)cc2)c2ccccc21 (centres undefined), the survival is reported as 1% (active).
For Cc1ccc(N2CCN(C(=O)c3c(C)oc4ncnc(N5CCOCC5)c34)CC2)c(C)c1, the survival was 83% (inactive).
In the case of CCOc1ccc(-c2c(C)nn3c(C)c(C(=O)NCCc4ccccc4)cnc23)cc1OCC, the survival is reported as 53% (inactive).
In the case of CCN1CCC(N(Cc2ccc(F)cc2)C(=O)Nc2ccc(C)c(F)c2)CC1, the survival is reported as 87% (inactive).
In the case of Cc1cc(F)ccc1NC(=O)Cn1cc(S(=O)(=O)NC(C)C)c(S(=O)(=O)NC(C)C)c1, the survival is reported as 73% (inactive).
O=C1CC(c2nnc(Cc3cccc(Cl)c3)o2)CN1c1ccccc1 (centres undefined) was tested, and the survival was 113% (inactive).
For CCCN1C(C(=O)c2ccccc2)=C(OC(=O)COc2ccccc2)c2ccccc2S1(=O)=O, the survival was 72% (inactive).
With O=C(Nc1cc(-c2nc3ccccc3o2)ccc1Cl)c1ccc(Br)o1 the survival was 65% (inactive).
With CCOc1ccc(-c2nnc(SCC(=O)NCc3ccccc3Cl)o2)cc1 the survival was 85% (inactive).
In the case of COc1ccc(-c2cc(C(=O)O)n(Cc3ccccc3)n2)cc1, the survival is reported as 63% (inactive).
O=C(CSc1n[nH]c(-c2ccccc2Cl)n1)NCCc1ccccc1 was tested, and the survival was 72% (inactive).
In the case of CCN1CCC(N(Cc2cccc(OC)c2)C(=O)Nc2cccc(C(F)(F)F)c2)CC1, the survival is reported as 66% (inactive).
For Cn1c(=O)c2c(nc(Oc3ccccc3)n2Cc2c(Cl)cccc2Cl)n(C)c1=O, the survival was 73% (inactive).
With COc1ccc(CNC(=O)c2cnn(-c3ccccc3)c2-n2cccc2)cc1OC the survival was 126% (inactive).
CC(=O)c1ccc(NC(=O)c2cccc(NC(=O)N3CCSc4ncccc43)c2)cc1 was tested, and the survival was 55% (inactive).
CCOc1ccc(CNC(=O)c2cc3c(s2)-c2ccccc2OC3)cc1 was tested, and the survival was 91% (inactive).
In the case of CC(=O)N1CCc2c(sc3c2c(=O)n(-c2ccccc2C)c(=O)n3CC(=O)Nc2ccccc2)C1, the survival is reported as 69% (inactive).
Clc1ccc(-c2nnn3c2nc(NC2CCCCC2)c2ccccc23)cc1 was tested, and the survival was 57% (inactive).
For O=C(NCc1ccccc1Cl)C1CCN(S(=O)(=O)c2ccc3c(c2)CCCN3C(=O)C2CCC2)CC1, the survival was 80% (inactive).
CCOc1ccc(NC(=O)CCc2c(C)nc3cc(-c4ccccc4OC)nn3c2C)cc1 was tested, and the survival was 76% (inactive).
In the case of COc1ccc(Cn2nnnc2CN2CCC(NC(=O)c3cccc(OC)c3)CC2)cc1, the survival is reported as 115% (inactive).
For Cc1cc(C)n(-c2nc3ccccc3nc2Nc2ccc(Cl)c(Cl)c2)n1, the survival was 1% (active).
For CC1CCN(C(=O)CSc2c3c(nc4cc(Cl)ccc24)CCCC3)CC1, the survival was 10% (active).
For N#CCNC(=O)c1sc2ccccc2c1Cl, the survival was 107% (inactive).
In the case of CC(C)S(=O)(=O)c1oc(-c2ccc(F)cc2)nc1S(=O)(=O)c1ccccc1, the survival is reported as 23% (inactive).
O=C1CS(=O)(=O)C2(C(=O)N(Cc3ccccc3)c3ccccc32)N1c1ccccc1 (centres undefined) was tested, and the survival was 132% (inactive).
COc1ccc(Cn2c(CO)cnc2SCC(=O)NCc2ccco2)cc1 was tested, and the survival was -6% (active).
COc1cc(NC(=O)c2cc3c(s2)-c2ccccc2OC3)cc(OC)c1OC was tested, and the survival was 53% (inactive).
For CCOc1ccc(NC(=O)C2CCCN(c3ccc(Sc4ccc(C)cc4)nn3)C2)cc1 (centres undefined), the survival was 16% (active).
With COc1ccccc1CNC(=O)CSC1=Nc2ccccc2N=C(c2ccc(F)cc2)C1 the survival was 73% (inactive).
For O=C(NCCCN1CCCCCC1)c1ccc2c(c1)sc1nc(-c3ccccc3)cn12, the survival was 38% (inactive).
With CCOC(=O)c1c(NC(=O)COc2ccc(Cl)cc2Cl)sc2c1CCCCC2 the survival was 76% (inactive).
With CCCCN(CC)CCNc1ncnc2onc(-c3ccc(Cl)cc3)c12 the survival was 82% (inactive).
With Cc1ccccc1C(=O)Nc1cccc(OCc2cc(=O)n3cccc(C)c3n2)c1 the survival was 90% (inactive).
With CCCC(=O)Nc1cccc(-c2cn3c(C)csc3n2)c1 the survival was -6% (active).
With Cc1nc2nc(NCc3cccc(Cl)c3)[nH]n2c(=O)c1Cc1ccccc1 the survival was 85% (inactive).
In the case of CCc1nn2c(-c3ccccc3OC)ccnc2c1-c1ccc(F)cc1, the survival is reported as -11% (active).
With CCc1ccccc1NC(=O)N1CCC(CN2CCc3ccccc3C2)CC1 the survival was 60% (inactive).
With COC(=O)c1cc2c(ccn2-c2ccc(F)cc2)n1Cc1ccccc1 the survival was 88% (inactive).
Cc1noc(C)c1S(=O)(=O)N(CC(=O)NCc1ccccc1Cl)c1ccc(C(C)C)cc1 was tested, and the survival was 82% (inactive).
COc1ccc(NS(=O)(=O)c2ccc3c(c2)[C@H]2C=CC[C@H]2[C@@H](c2ccc(C(=O)O)cc2)N3)cc1 was tested, and the survival was 68% (inactive).
Cc1ccc(-n2ncc3c(NCc4ccccc4)ncnc32)cc1Cl was tested, and the survival was -6% (active).
In the case of CC1CCN(CC2CCN(C(=O)NCc3ccc(F)cc3)CC2)CC1, the survival is reported as 78% (inactive).
For Cc1ccc(OCC(=O)N(Cc2ccc(N(C)C)cc2)CC2CCCO2)cc1C (centres undefined), the survival was 82% (inactive).
For CSc1ncc(C(=O)N2CCN(c3cccc(C(F)(F)F)c3)CC2)c(C)n1, the survival was 73% (inactive).
With CCCOc1ccc(NC(=O)CC2C(=O)N(c3ccc(C)cc3)C(=O)N2C(C)C)cc1 (centres undefined) the survival was 133% (inactive).
In the case of COc1ccc(CCC(=O)NCc2nc3cccnc3n2Cc2cccc(OC)c2)cc1, the survival is reported as 73% (inactive).
For CCCNC(=O)c1c(NC(=O)c2ccccc2)sc2c1CCC(C(C)(C)C)C2 (centres undefined), the survival was 2% (active).
With COc1cccc(-n2c(=O)c3c4c(sc3n(Cc3ccccc3C#N)c2=O)CCCC4)c1 the survival was 80% (inactive).
In the case of CCc1nnc2c3ccccc3nc(N3CCN(c4cc(Cl)ccc4C)CC3)n12, the survival is reported as 126% (inactive).
With CCc1ccccc1NC(=O)c1noc2c1CC(C(C)(C)C)CC2 (centres undefined) the survival was -11% (active).
CC1Cc2ccccc2N1C(=O)c1nc2ccccc2s1 (centres undefined) was tested, and the survival was 113% (inactive).
In the case of O=C(c1cnc(N2CCCCC2)c2ccccc12)N1CCN(c2cccc(Cl)c2)CC1, the survival is reported as 68% (inactive).
With COc1cccc(CNc2ncnc3c2nnn3C)c1 the survival was 79% (inactive).
For O=C(c1cnc2cc(-c3ccccc3)nn2c1)c1cc([N+](=O)[O-])ccc1O, the survival was 19% (active).
With Cc1cc(C)c(S(=O)(=O)N2CCN(Cc3ccc4c(c3)OCO4)CC2)cc1C the survival was 9% (active).
Cc1ccc(C2=NN(CC(=O)NCCC(C)C)C(=O)CC2)cc1 was tested, and the survival was 10% (active).
With Cc1ccc2oc(-c3cc(NC(=O)/C=C/c4ccco4)ccc3Cl)nc2c1 the survival was 25% (inactive).
CCOC(=O)c1ccc(NC(=O)CSc2nc(-c3cccs3)cc(C(F)(F)F)c2C#N)cc1 was tested, and the survival was 85% (inactive).
COc1ccc(CCNc2nc(-c3ccc(Cl)cc3)cc(C(F)(F)F)n2)cc1OC was tested, and the survival was 18% (active).
In the case of COc1ccccc1OCCn1cc(C(=O)c2cccs2)c2ccccc21, the survival is reported as 102% (inactive).
CN=C1SC(CC(=O)NC(N)=O)C(=O)N1C (centres undefined) was tested, and the survival was 92% (inactive).
In the case of CCOC(=O)c1c(C)oc2nc(C)nc(N3CCN(c4ccccc4)CC3)c12, the survival is reported as 68% (inactive).
COC(=O)c1scc(-c2ccc(C)cc2)c1S(=O)(=O)N1CCN(c2ccc(OC)cc2)CC1 was tested, and the survival was 75% (inactive).
With COc1ccc(CNC(=O)CCC2N=C3c4ccccc4N=C(SCc4ccc(F)cc4)N3C2=O)cc1 (centres undefined) the survival was 82% (inactive).
With COc1ccccc1C(=O)Nc1cc(-c2ccc(C)cc2)no1 the survival was 73% (inactive).
With COc1ccc(CNC(=O)Cn2c(SCC(=O)Nc3ccc(OC)cc3)nc3ccccc32)cc1 the survival was 69% (inactive).
With CCOC(=O)c1sc(NC(=O)c2c(-c3ccccc3)c(-c3ccccc3)nn(C)c2=O)nc1C the survival was 71% (inactive).
In the case of COc1ccc(CNC(=O)CCC2N=C3c4ccccc4N=C(SCc4ccccc4F)N3C2=O)cc1 (centres undefined), the survival is reported as 10% (active).
In the case of COc1cccc(CNC(=O)CCn2nc(C)c3c(C)n(-c4ccccc4)nc3c2=O)c1, the survival is reported as 82% (inactive).
COc1ccc(CNCc2ccc3c(c2)n(C)c(=O)n3C)cc1 was tested, and the survival was 90% (inactive).
O=C(NCc1ccccc1)c1nc(S(=O)(=O)Cc2ccc(F)cc2)ncc1Cl was tested, and the survival was -5% (active).
Cc1ccc(CCNC(=O)CCS(=O)(=O)c2cc3c(cc2Cl)NC(=O)CO3)cc1 was tested, and the survival was 91% (inactive).
In the case of CC1CCN(C(=O)c2cc3n(n2)C(C(F)(F)F)CC(c2ccccc2)N3)C(C)C1 (centres undefined), the survival is reported as 123% (inactive).
In the case of CCOC(=O)c1cnc2ccc(OCC)cc2c1Nc1ccc(OCc2ccccc2Cl)cc1, the survival is reported as 5% (active).
With CCc1ccccc1NC(=O)CN1C(=O)C2CCCN2c2ccc(S(=O)(=O)N(CC)CC)cc21 (centres undefined) the survival was 81% (inactive).
For O=C(CNc1ccccc1Cl)N/N=C1\CCCc2ccccc21, the survival was 105% (inactive).
With Cc1ccccc1Nc1c(-c2ccc(N3CCOCC3)cc2)nc2cccc(C)n12 the survival was 59% (inactive).
With CCN(C(=O)Cn1c(=O)oc2cc(Cl)ccc21)c1cccc(C(F)(F)F)c1 the survival was 83% (inactive).
